Results filed as inconclusive are left out. Where a call stands in place of a potency, no number is given. Activity calls are given as the source filed them. Unless noted, the call rests on the fitted dose curve.
Potency means the concentration at half of the fitted maximal effect.

Chain of Progesterone receptor (Homo sapiens) (P06401 whole entry, looked up): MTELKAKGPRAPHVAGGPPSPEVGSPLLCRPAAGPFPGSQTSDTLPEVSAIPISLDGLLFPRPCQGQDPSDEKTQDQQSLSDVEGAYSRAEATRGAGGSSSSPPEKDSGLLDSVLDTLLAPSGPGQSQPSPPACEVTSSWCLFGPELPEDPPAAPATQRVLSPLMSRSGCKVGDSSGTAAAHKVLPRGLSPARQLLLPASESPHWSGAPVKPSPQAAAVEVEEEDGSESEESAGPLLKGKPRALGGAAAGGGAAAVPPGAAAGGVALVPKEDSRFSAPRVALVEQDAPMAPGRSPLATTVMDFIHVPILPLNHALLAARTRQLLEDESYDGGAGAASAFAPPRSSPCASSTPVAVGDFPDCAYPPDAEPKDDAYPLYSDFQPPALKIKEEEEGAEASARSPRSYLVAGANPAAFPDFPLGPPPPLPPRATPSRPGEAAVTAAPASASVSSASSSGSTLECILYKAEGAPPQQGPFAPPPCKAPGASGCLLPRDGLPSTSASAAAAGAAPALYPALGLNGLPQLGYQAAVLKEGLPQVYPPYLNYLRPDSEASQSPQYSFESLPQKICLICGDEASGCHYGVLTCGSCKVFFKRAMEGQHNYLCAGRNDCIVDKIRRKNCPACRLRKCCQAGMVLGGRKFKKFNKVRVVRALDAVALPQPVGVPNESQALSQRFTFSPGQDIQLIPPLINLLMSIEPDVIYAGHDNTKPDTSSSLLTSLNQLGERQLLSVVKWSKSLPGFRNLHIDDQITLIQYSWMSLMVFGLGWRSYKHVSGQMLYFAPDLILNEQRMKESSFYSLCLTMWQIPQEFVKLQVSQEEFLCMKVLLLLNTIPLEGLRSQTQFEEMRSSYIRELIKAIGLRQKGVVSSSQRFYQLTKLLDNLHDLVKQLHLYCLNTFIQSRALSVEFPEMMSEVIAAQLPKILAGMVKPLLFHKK

One assay concerns the target Progesterone receptor (Homo sapiens) (UniProt P06401). Nature of the assay: qHTS assay to identify small molecule agonists of the progesterone receptor (PR) signaling pathway (AID 1346784). Further: nearly all actives have a fitted effect of over 30% in size. The note with it: PR-UAS-bla HEK293T, beta-lactamase FRET ratio, 16 h; series mostly up to 92.4 µM. An outline of the steps:
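The screen uses PR-UAS-bla HEK 293T cells in charcoal-stripped serum (2%). Compounds are applied for 16 hr at 37C after a 6 hr pre-incubation, and reporter activity is detected with a FRET beta-lactamase substrate after 2 hr at room temperature.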
A general note: In qHTS, concentration-response curves come from the screen itself.
For the molecule `C=CC(=O)NC(C)C`, the Potency result is “inactive”.
Take `CCCCCCCCCCCCCCCC(=O)OCC`: the Potency entry was “inactive”.
With `CC(C)(C)C1(CCc2ccc(Cl)cc2)CO1` (configuration not stated), the Potency result was “inactive”.
On the same count and under the same terms, to `CC(=O)Oc1cccc(O)c1` belongs “inactive”; to `CSCC[C@H](NC(=O)[C@H](Cc1c[nH]c2ccccc12)NC(=O)CCNC(=O)OC(C)(C)C)C(=O)N[C@@H](CC(=O)O)C(=O)N[C@@H](Cc1ccccc1)C(N)=O`, “inactive”; to `O=C(Oc1ccccc1)c1ccc2ccccc2c1O`, “inactive”.
Still for that read-out and setting: to `CC(C)(C)S` belongs “inactive”; to `CC[C@H]1OC(=O)[C@H](C)[C@@H](O[C@H]2C[C@@](C)(OC)[C@@H](O)[C@H](C)O2)[C@H](C)[C@@H](O[C@@H]2O[C@H](C)C[C@H](N(C)C)[C@H]2O)[C@](C)(O)C[C@@H](C)/C(=N\OCOCCOC)[C@H](C)[C@@H](O)[C@]1(C)O`, “inactive”; to `FC(F)(F)C(F)(F)C(F)(F)C(F)(F)CCI`, “inactive”.
The same measure, in the same setting: to `O=c1[nH]c2cc(C(F)(F)F)c(N3CCOCC3)cc2n(CP(=O)(O)O)c1=O` belongs “inactive”.
Consider `C=Cc1ccc(OC(C)=O)cc1`, for which the Potency entry is “inactive”.
In the case of `CCCCCCCC(=O)OCCCCCC`, the Potency entry was “inactive”.
In the case of `CCCCCCCCCCCC(=O)OCC(O)CO` (configuration not stated), the Potency entry was “inactive”.
On to `O=C(O)CCC(=O)OC[C@@H](NC(=O)C(Cl)Cl)[C@H](O)c1ccc([N+](=O)[O-])cc1`, for which the Potency entry is “inactive”.
In the case of `CCOC(=O)N1CCC(Nc2ccc(Cl)cc2N)CC1`, the Potency result is “inactive”.
With `NC(=O)c1ccccc1[N+](=O)[O-]`, the Potency result was “inactive”.
As for `O=C1[C@@H]2[C@H]3CC[C@H](C3)[C@@H]2C(=O)N1CCCCN1CCN(c2ncccn2)CC1`, the Potency result was “inactive”.
Consider `CC(=O)C(=O)CC(C)C`, for which the Potency result was “inactive”.
For the molecule `O=C1OC(=O)c2c(Br)c(Br)c(Br)c(Br)c21`, the Potency entry is “inactive”.
As for `O=C(NS(=O)(=O)/C=C/c1ccccc1)c1ccc(F)cc1Cl`, the Potency result is “inactive”.
On the same count and under the same terms, for `CN1CCCN(C(c2ccccc2)c2ccc(Cl)cc2)CC1` (configuration not stated) the value was “inactive”.
On the same count and under the same terms, for `CNc1c2c(nn1C)CCCC2` the value was “inactive”; for `CCCCC[C@H](O)/C=C/[C@H]1[C@H](O)CC(=O)[C@@H]1C/C=C\CCCC(=O)O`, “inactive”; for `CCSC(=O)N(CC)CC`, “inactive”.
Turning to `COC(C)(C)OC`, the Potency result is “inactive”.
Consider `CCCCCCCC/C=C/C(=O)O`, for which the Potency entry is “inactive”.
On to `O=C(O)CCC(=O)c1ccc(-c2ccccc2)cc1`, for which the Potency entry was “inactive”.
For the molecule `CCN(CC)c1cccc(O)c1`, the Potency result is “inactive”.
Consider `CC(C)c1ccc(C(=O)N=C(N)N)cc1S(C)(=O)=O`, for which the Potency result was “inactive”.
The same measure, in the same setting: for `O=C(CCS)OCC(COC(=O)CCS)(COC(=O)CCS)COC(=O)CCS` the value was “inactive”; for `Cc1ccc2c(c1)CCCN2`, “inactive”.
For `CC(C)(O)CCc1ccccc1`, the Potency entry is “inactive”.
Take `Nc1cccc2c(N)cccc12`: the Potency is 1.93 µM (active).

For another assay the target is unchanged. Briefly: qHTS assay to identify small molecule antagonists of the progesterone receptor (PR) signaling pathway (AID 1346795; active means well fitted inhibition curve with a large enough effect in the signal ratio in the repeat runs, not every such curve was filed as active; the % refers to the signal ratio). The conditions noted are these: PR-UAS-bla HEK293T, beta-lactamase FRET ratio, 16 h; series mostly up to 92.4 µM. In short, it runs like this:
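After 6 hr plating at 37C in 2% stripped-serum medium, PR-UAS-bla HEK293T cells got compounds, then 1 nM R5020. Sixteen hours later, LiveBLAzer substrate was applied for 2 hr at room temperature and fluorescence was recorded.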
With `C=CC(=O)NC(C)C`, the Potency result is “inactive”.
In the case of `CCCCCCCCCCCCCCCC(=O)OCC`, the Potency result was “inactive”.
As for `CC(=O)Oc1cccc(O)c1`, the Potency entry is “inactive”.
Same read-out and setting: for `CSCC[C@H](NC(=O)[C@H](Cc1c[nH]c2ccccc12)NC(=O)CCNC(=O)OC(C)(C)C)C(=O)N[C@@H](CC(=O)O)C(=O)N[C@@H](Cc1ccccc1)C(N)=O` the value was “inactive”; for `O=C(Oc1ccccc1)c1ccc2ccccc2c1O`, 30.6 µM (active).
Regarding `CC(C)(C)S`, the Potency entry is “inactive”.
`CC[C@H]1OC(=O)[C@H](C)[C@@H](O[C@H]2C[C@@](C)(OC)[C@@H](O)[C@H](C)O2)[C@H](C)[C@@H](O[C@@H]2O[C@H](C)C[C@H](N(C)C)[C@H]2O)[C@](C)(O)C[C@@H](C)/C(=N\OCOCCOC)[C@H](C)[C@@H](O)[C@]1(C)O`: the Potency entry is “inactive”.
Take `FC(F)(F)C(F)(F)C(F)(F)C(F)(F)CCI`: the Potency entry is “inactive”.
`O=c1[nH]c2cc(C(F)(F)F)c(N3CCOCC3)cc2n(CP(=O)(O)O)c1=O`: the Potency entry was “inactive”.
`C=Cc1ccc(OC(C)=O)cc1`: the Potency result was “inactive”.
Regarding `CCCCCCCC(=O)OCCCCCC`, the Potency result was “inactive”.
Regarding `CCCCCCCCCCCC(=O)OCC(O)CO` (configuration not stated), the Potency result is “inactive”.
As for `O=C(O)CCC(=O)OC[C@@H](NC(=O)C(Cl)Cl)[C@H](O)c1ccc([N+](=O)[O-])cc1`, the Potency result was “inactive”.
Regarding `NC(=O)c1ccccc1[N+](=O)[O-]`, the Potency entry is “inactive”.
On the same count and under the same terms, for `O=C1[C@@H]2[C@H]3CC[C@H](C3)[C@@H]2C(=O)N1CCCCN1CCN(c2ncccn2)CC1` the value was “inactive”; for `CCCCCCCC/C=C\CCCCCCCC(=O)OCCO`, “inactive”.
In the case of `CN1CCCN(C(c2ccccc2)c2ccc(Cl)cc2)CC1` (configuration not stated), the Potency was 21.1 µM (active).
For `CNc1c2c(nn1C)CCCC2`, the Potency entry is “inactive”.
In the case of `CCCCC[C@H](O)/C=C/[C@H]1[C@H](O)CC(=O)[C@@H]1C/C=C\CCCC(=O)O`, the Potency result is “inactive”.
The same measure, in the same setting: for `CCSC(=O)N(CC)CC` the value was “inactive”.
Take `COC(C)(C)OC`: the Potency entry is “inactive”.
On the same count and under the same terms, for `CC(C)c1ccc(C(=O)N=C(N)N)cc1S(C)(=O)=O` the value was “inactive”; for `O=C(CCS)OCC(COC(=O)CCS)(COC(=O)CCS)COC(=O)CCS`, “inactive”.
In the case of `Cc1ccc2c(c1)CCCN2`, the Potency entry is “inactive”.
With `CC(C)(O)CCc1ccccc1`, the Potency result was “inactive”.
As to `CCN(CC)C(=O)/C(C#N)=C/c1cc(O)c(O)c([N+](=O)[O-])c1`, the Potency entry is “inactive”.

Tested on in another assay: not listed separately
Nature of the assay: qHTS assay to identify small molecule antagonists of the progesterone receptor (PR) signaling pathway - cell viability counter screen (AID 1346798; active means well fitted cell-killing curve with a large enough effect in the repeat runs; further: nearly all actives have a fitted effect of over 50% in size). The conditions noted are these: PR-UAS-bla HEK293T viability, CellTiter-Glo luminescence, 16 h; series mostly up to 92.4 µM. In short, it runs like this:
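Viability was determined by ATP-based luminescence (CellTiter-Glo) in PR-UAS-bla HEK293T cells cultured in 2% charcoal-stripped serum and incubated 16 hr with compounds under R5020 stimulation.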
With `C=CC(=O)NC(C)C`, the Potency entry was “inactive”.
Regarding `CCCCCCCCCCCCCCCC(=O)OCC`, the Potency result was “inactive”.
For `CC(C)(C)C1(CCc2ccc(Cl)cc2)CO1` (configuration not stated), the Potency result is “inactive”.
Same read-out and setting: for `CC(=O)Oc1cccc(O)c1` the value was “inactive”; for `CSCC[C@H](NC(=O)[C@H](Cc1c[nH]c2ccccc12)NC(=O)CCNC(=O)OC(C)(C)C)C(=O)N[C@@H](CC(=O)O)C(=O)N[C@@H](Cc1ccccc1)C(N)=O`, “inactive”.
For the molecule `O=C(Oc1ccccc1)c1ccc2ccccc2c1O`, the Potency entry was “inactive”.
`CC(C)(C)S`: the Potency entry was “inactive”.
Regarding `CC[C@H]1OC(=O)[C@H](C)[C@@H](O[C@H]2C[C@@](C)(OC)[C@@H](O)[C@H](C)O2)[C@H](C)[C@@H](O[C@@H]2O[C@H](C)C[C@H](N(C)C)[C@H]2O)[C@](C)(O)C[C@@H](C)/C(=N\OCOCCOC)[C@H](C)[C@@H](O)[C@]1(C)O`, the Potency result is “inactive”.
`FC(F)(F)C(F)(F)C(F)(F)C(F)(F)CCI`: the Potency result is “inactive”.
For `O=c1[nH]c2cc(C(F)(F)F)c(N3CCOCC3)cc2n(CP(=O)(O)O)c1=O`, the Potency entry is “inactive”.
On to `C=Cc1ccc(OC(C)=O)cc1`, for which the Potency entry is “inactive”.
For `CCCCCCCC(=O)OCCCCCC`, the Potency entry was “inactive”.
Turning to `CCCCCCCCCCCC(=O)OCC(O)CO` (configuration not stated), the Potency entry is “inactive”.
On to `O=C(O)CCC(=O)OC[C@@H](NC(=O)C(Cl)Cl)[C@H](O)c1ccc([N+](=O)[O-])cc1`, for which the Potency result is “inactive”.
`CCOC(=O)N1CCC(Nc2ccc(Cl)cc2N)CC1`: the Potency entry was “inactive”.
In the case of `NC(=O)c1ccccc1[N+](=O)[O-]`, the Potency result is “inactive”.
In the case of `O=C1[C@@H]2[C@H]3CC[C@H](C3)[C@@H]2C(=O)N1CCCCN1CCN(c2ncccn2)CC1`, the Potency result is “inactive”.
For the molecule `CCCCCCCC/C=C\CCCCCCCC(=O)OCCO`, the Potency entry was “inactive”.
Still for that read-out and setting: to `C1CCCCC1` belongs “inactive”; to `O=C1OC(=O)c2c(Br)c(Br)c(Br)c(Br)c21`, “inactive”.
With `O=C(NS(=O)(=O)/C=C/c1ccccc1)c1ccc(F)cc1Cl`, the Potency result was “inactive”.
Consider `CN1CCCN(C(c2ccccc2)c2ccc(Cl)cc2)CC1` (configuration not stated), for which the Potency is 15 µM (active).
Still for that read-out and setting: for `CNc1c2c(nn1C)CCCC2` the value was “inactive”; for `CCCCC[C@H](O)/C=C/[C@H]1[C@H](O)CC(=O)[C@@H]1C/C=C\CCCC(=O)O`, “inactive”; for `CCSC(=O)N(CC)CC`, “inactive”.
Take `COC(C)(C)OC`: the Potency entry was “inactive”.
Consider `CCCCCCCC/C=C/C(=O)O`, for which the Potency result is “inactive”.
With `CCN(CC)c1cccc(O)c1`, the Potency entry is “inactive”.
With `O=C1NC(=O)c2cccc3cccc1c23`, the Potency result was “inactive”.
With `CC(C)c1ccc(C(=O)N=C(N)N)cc1S(C)(=O)=O`, the Potency result is “inactive”.
`O=C(CCS)OCC(COC(=O)CCS)(COC(=O)CCS)COC(=O)CCS`: the Potency result was “inactive”.
Still for that read-out and setting: to `Cc1ccc2c(c1)CCCN2` belongs “inactive”.
Still for that read-out and setting: for `CC(C)(O)CCc1ccccc1` the value was “inactive”.

The record behind these values is PubChem BioAssay (Tox21).
